Pin1 inh: qHTS Assay to Find Inhibitors of Pin1. Peptidyl-prolyl cis-trans isomerase NIMA-interacting 1 (Homo sapiens), Q13526. Potency, µM (top dose mostly 115 µM), for inactives: at the top dose activity, negative = inhibition, most hits filed as inhibitors. AID 504891, 2011. Pin1 FP peptide displacement, HiFluor488, 10 min. hit rate 0.009% among 390,000; active = well fitted inhibition curve with a large enough effect in the polarisation, with a control signal flat, not every such curve was filed as active; inconclusive = small, poorly fitted or top-dose-only effect, or effect the other way, or a change in a side signal; inactive = no such curve, though single readings can be large or run the other way; the % refers to the polarisation; note: potency is the fitted concentration of half-maximal effect
KAT2A inh: qHTS Assay for Inhibitors of GCN5L2; GCN5L2 HAT assay, ThioGlo1 CoA-SH fluorescence; hit rate 0.21% among 390,000; Histone acetyltransferase KAT2A (Homo sapiens), Q92830; AID 504327, 2011; Potency, µM (highest dose often 58.9 µM), without a hit: at the highest dose activity change, negative = inhibition, hits mostly inhibitors; note: potency is the fitted concentration of half-maximal effect
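Free CoA generated was detected with ThioGlo1 (50uM) fluorescence at Ex340nm/Em540nm, read immediately and after 20 min at room temperature. Enzyme, 20 nM in HEPES pH 7.5 buffer, saw compounds 15 min before adding 75uM H3(1-25) peptide and 70uM acetyl-CoA.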
Tb PGK inh: qHTS Assay to Find Inhibitors of Phosphoglycerate Kinase | Phosphoglycerate kinase, glycosomal (Trypanosoma brucei brucei), P07378 | PGK/GAPDH coupled, Kinase-Glo luminescence, 60 min | Potency, µM (doses to about 57.5 µM), inactives show top-dose activity change, negative = inhibition, hits mostly inhibitors | hit rate 0.043% among 380,000; note: potency is the fitted concentration of half-maximal effect; nearly all actives have a fitted effect of over 60% in size
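Luminescent ATP detection (Kinase-Glo Plus) follows a 60-minute room-temperature incubation, with wells lacking PGK as controls. Buffer: 100 mM TEA (pH 7.6), 5 mM MgCl2, 0.01% Tween-20. Coupling enzyme GAPDH (100 nM final) supplies unstable 1,3-BPG in-well.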
RGS4 inh: Inhibitors of Regulator of G Protein Signaling (RGS) 4: qHTS; Regulator of G-protein signaling 4 (Homo sapiens), P49798; Potency, µM (series often up to 114 µM), for inactives: at the highest dose activity change, negative = inhibition, actives largely listed as inhibitors; hit rate 0.039% among 390,000; Transcreener GDP fluorescence polarization, RGS4-accelerated GTP hydrolysis; AID 504845, 2011; note: potency is the fitted concentration of half-maximal effect; nearly all actives have a fitted effect of over 75% in size
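MLSMR compounds (23 nl, pin-transferred) preincubated 10 min at room temperature with a 500nM (2x) first reagent, then RGS4 at 900nM (2x) plus Transcreener GDP mix added; fluorescence polarization (620/688 nm) read before and after 90 min at 30 °C.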
KCNH2 3.1 inh: qHTS for Inhibitors of KCHN2 3.1: Mutant qHTS | U2OS KCNH2 3.1, thallium flux FluxOr; active compounds read low | AID 720553, 2013 | hit rate 0.95% among 340,000 | Potassium voltage-gated channel subfamily H member 2, brain isoform KCNH2 3.1 (human) | activity change, % (tested at about 1.8 µM);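 active = maximum activity change below -70%; inconclusive = maximum activity change from -70% to -50%; inactive = maximum activity change above -50%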;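 note: thallium influx rate constant from kinetic fluorescence after stimulation buffer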
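We transduce U2OS cells with the mutant 3.1 virus, culture them overnight, load FluxOr with Red40 quencher for 45 min, then add stimulation buffer and read kinetically for 2 min to derive a normalized rate constant.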
hERG WT inh: qHTS for Inhibitors of KCHN2 3.1: Wildtype qHTS; AID 720551, 2013; Voltage-gated inwardly rectifying potassium channel KCNH2 (Homo sapiens), Q12809; hit rate 0.37% among 340,000; activity change, % at 1.84 µM; U2OS, BacMam KCNH2, thallium flux FluxOr; active compounds read low;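 active = maximum activity change below -70%; inconclusive = maximum activity change between -70% and -50%; inactive = maximum activity change above -50%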
Target sequence (Q12809 whole entry, looked up): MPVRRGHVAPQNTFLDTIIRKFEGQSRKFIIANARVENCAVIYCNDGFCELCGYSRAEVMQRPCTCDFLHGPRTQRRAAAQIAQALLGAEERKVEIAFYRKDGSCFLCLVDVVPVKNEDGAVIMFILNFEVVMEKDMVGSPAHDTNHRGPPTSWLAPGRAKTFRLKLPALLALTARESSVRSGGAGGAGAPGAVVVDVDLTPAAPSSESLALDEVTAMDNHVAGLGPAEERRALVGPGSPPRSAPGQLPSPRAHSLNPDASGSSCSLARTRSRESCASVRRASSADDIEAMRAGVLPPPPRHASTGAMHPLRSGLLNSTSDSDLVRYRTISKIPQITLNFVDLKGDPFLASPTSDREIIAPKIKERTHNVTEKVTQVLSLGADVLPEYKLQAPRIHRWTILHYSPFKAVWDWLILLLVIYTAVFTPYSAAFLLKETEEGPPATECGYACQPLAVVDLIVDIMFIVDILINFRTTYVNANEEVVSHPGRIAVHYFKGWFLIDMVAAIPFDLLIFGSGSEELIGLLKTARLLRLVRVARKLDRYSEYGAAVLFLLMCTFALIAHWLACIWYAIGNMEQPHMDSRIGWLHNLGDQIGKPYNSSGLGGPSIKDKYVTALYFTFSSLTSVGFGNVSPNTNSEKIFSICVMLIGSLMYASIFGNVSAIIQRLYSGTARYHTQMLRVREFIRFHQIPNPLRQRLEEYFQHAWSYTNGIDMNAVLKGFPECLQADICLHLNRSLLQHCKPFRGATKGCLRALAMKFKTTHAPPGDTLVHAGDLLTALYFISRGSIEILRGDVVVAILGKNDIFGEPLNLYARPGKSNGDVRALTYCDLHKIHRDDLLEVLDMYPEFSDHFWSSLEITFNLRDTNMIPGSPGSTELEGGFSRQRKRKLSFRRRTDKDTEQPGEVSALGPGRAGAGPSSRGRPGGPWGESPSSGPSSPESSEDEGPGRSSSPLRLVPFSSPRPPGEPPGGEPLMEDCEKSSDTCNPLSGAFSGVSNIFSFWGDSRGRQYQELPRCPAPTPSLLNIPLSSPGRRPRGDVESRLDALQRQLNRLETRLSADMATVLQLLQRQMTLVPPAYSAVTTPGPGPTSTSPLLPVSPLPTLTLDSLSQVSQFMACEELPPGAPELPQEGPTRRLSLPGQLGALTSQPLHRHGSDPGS
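U2OS cells transduced with wild-type KCNH2 virus are loaded with FluxOr dye for 45 min, and thallium flux is measured in kinetic reads before and after stimulation buffer. Rate constants are normalized to DMSO controls.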
* marks the source's active call; other numbers are inactive results; i = inactive; ? = inconclusive; / = no result shown; ! = not active in a repeat; [ ] = another dose, or the depositor's remark. In the library only some 1.2% were active in any assay of this set; here they are far more common. Unless noted, calls come from the whole dose curve; as a rule, active = well fitted curve in the direction sought with a large enough effect; inconclusive = small, poorly fitted or top-dose-only effect, or another doubt; inactive = no such curve, though single readings can be large; an effect the other way counts as inactive or inconclusive. % is set by controls: 0 for no effect and ±100 for the full control effect.

SMILES	Pin1 inh	KAT2A inh	Tb PGK inh	RGS4 inh	KCNH2 3.1 inh	hERG WT inh
COC(=O)Cc1c(C)c2cc3c(c(C)c2oc1=O)OCN(CCc1ccc(F)cc1)C3	8.7%	28.2µM*	-3.5%	5.3%	/	/
O=C(N/N=C\c1ccc(CNS(=O)(=O)c2ccccc2)o1)C(=O)Nc1ccc(F)cc1	3.9%	-0.8%	4.8%	1.6%	-25.4	7.3
O=C(NCc1ccccc1)C1CCN(S(=O)(=O)N2CCOCC2)CC1	0.1%	-6.3%	-2.6%	-9.9%	7.4	-1.9
CN(C)c1ccc(C=c2c3ccccc3n3c2cc(-c2ccc(Cl)cc2)[n+]3C)cc1	?	/	-13.1%	?	-190.6*	-207.1*
O=C(CSc1n[nH]c(=O)n1Cc1ccco1)Nc1ccccc1	-4.5%	0.0%	-5.0%	-1.6%	-28.8	6.7
COc1ccc(CN2CCN(CC(=O)Nc3ccccc3C(=O)NC3CC3)CC2)cc1F	0.8%	-3.5%	-4.7%	4.7%	-104.1*	-93.1*
Cc1c(C(=O)N2CCN(c3ccc(F)cc3)CC2)sc2ncnc(N3CCN(c4ccccn4)CC3)c12	-1.3%	-24.8%	-2.9%	-34.4%	-76.2*	2.5
CCC(=O)NC(c1cccs1)c1cc(Br)c2cccnc2c1O (configuration not stated)	/	-1.8%	/	/	/	/
Cc1ccccc1C(=O)NC1CCN(CC(=O)Nc2ccccc2)CC1	-14.6%	-2.9%	-4.3%	6.8%	-11.2	8.0
CN1CCN(c2ccc(NC(=O)COc3cccc4ccccc34)cc2)CC1	-2.7%	-2.5%	-0.6%	-2.2%	-34.6	-0.9
N#C/C(=C/c1ccc(-c2ccc(S(=O)(=O)N3CCOCC3)cc2)o1)C(=O)NC1CC1	18.9%	/	-8.2%	-25.3%	9.8	-79.7*
O=C(CSc1nc2ccccc2c(=O)n1Cc1ccco1)Nc1cccc(O)c1	3.0%	-11.4%	-2.6%	-43.3%	-21.0	0.7
OC(COc1ccc(Cl)cc1)CN1C2=NCCCN2c2ccccc21 (configuration not stated)	-0.2%	-6.0%	5.0%	9.0%	-97.2*	-146.1*
CC(=O)NCc1cc(-c2nn(C)c(=O)c3ccccc23)ccc1C	-8.0%	-1.8%	-4.3%	-12.8%	-11.7	-10.0
Cc1[nH]c2ccccc2c1/C=C/C(=O)c1ccccc1	?	-4.7%	-4.5%	-2.1%	-85.5*	-28.1
COc1cc(CN2CCC(CO)(CCOc3ccccc3)CC2)cc(OC)c1	-0.1%	8.8%	6.6%	19.7%	?	18.8
O=C(CSc1nnc(Cc2ccc3c(c2)OCO3)n1C1CCCCC1)NC1CCCC1	-1.2%	1.8%	-5.4%	-36.2%[56.9 µM]	-4.4	1.7
CN(C)c1ccc(C=C2SC(=S)N(Cc3ccco3)C2=O)cc1	/	/	6.6%	/	-27.7	-34.8
CN1CCN(c2ccc(NC(=O)c3ccccc3Br)cc2)CC1	-5.0%	-0.4%	-13.1%	7.2%	0.2	-6.6
CC1CCN(c2nnc(-c3cccs3)c3ccccc23)CC1	6.9%	-7.0%	-12.9%	13.8%	-85.0*	-2.5
NC(=S)NNc1cccc(Cl)c1	1.0%	-5.9%	-10.3%	?	-82.4*	-2.6
C[C@@H](N)C(=O)O	/	12.6%	/	21.2µM*!	/	/
COc1ccc(C2CC(=O)N3CN(C4CCCCC4)CSC3=C2C#N)cc1 (configuration not stated)	-20.6%	25.1µM*	-6.2%	?	/	/
Cc1cccc(NC(=O)C23CCC(C)(C(=O)O2)C3(C)C)c1 (configuration not stated)	-0.7%	-17.5%	-2.0%	12.3%[11.4 µM]	4.2	-9.4
Cc1noc(C)c1C(=O)N1CCC2(CC1)CN(c1ccccc1)C2	/	-4.3%	/	/	/	/
SMILES	Pin1 inh	KAT2A inh	Tb PGK inh	RGS4 inh	KCNH2 3.1 inh	hERG WT inh
COc1ccc(-c2nnc(SCC(=O)NC3CCCC3)nc2-c2ccc(OC)c(OC)c2)cc1OC	-0.8%	1.3%	8.3%	-14.7%	/	/
N#Cc1ccccc1OCC(O)CNCCNC(=O)Nc1ccccc1 (configuration not stated)	/	-1.8%	/	/	/	/
CCC1C(=O)CC2CCN3C(=O)CCC1C23 (configuration not stated)	-0.4%	/	/	-3.0%	/	/
COc1ccc2c(c1)C(c1cc(OC)c(OC)c(OC)c1)CC(=O)O2 (configuration not stated)	/	7.0%[88.6 µM]	/	/	/	/
O=C(Nc1cccc(Cl)c1)c1nc[nH]c1C(=O)Nc1ccccc1F	/	/	-9.1%	/	18.7	-70.7*
Clc1cccc(-n2cc(-c3ccccc3)c3c(N4CCCCC4)ncnc32)c1	-6.7%	1.6%	9.0%	2.1%	/	/
CC(=O)Nc1nonc1-c1nnc(SCC(=O)Nc2cc(C)cc(C)c2)n1C	-5.3%	-2.6%	i	-5.7%	/	/
CCc1ccc(Nc2nc(N3CCOCC3)nc(N3CCOCC3)n2)cc1	6.1%	4.8%	i	-10.4%[56.9 µM]	-22.4	8.3
O=[N+]([O-])c1ccc(N(CC(O)CN2CCCCC2)S(=O)(=O)c2ccccc2)cc1 (configuration not stated)	-8.8%	-2.3%	-7.7%	-17.1%	-75.8*	-43.8
CC(C)NC(=O)CN1C(=O)c2cccnc2Sc2ccccc21	-3.6%	6.0%	8.5%	-18.7%	/	/
COc1cccc(NC(=O)CSC2=Nc3ccccc3N=C(c3ccc(F)cc3)C2)c1	6.6%	-29.7%	-6.6%	27.0%	/	/
COc1ccc2c(Sc3ccc(Cl)cc3)c(C(=O)NCCCN3CCCCC3)[nH]c2c1	15.1%	-9.9%	-0.9%	18.5%	/	/
Cc1cccc([C@@H](NC(=O)OC(C)(C)C)C(=O)OC(C)(C)C)c1	?	-2.3%	1.8%	2.8%	26.9	-0.2
Cc1ccc(CN(C(=O)COc2ccc(Cl)c(C)c2)C2CCS(=O)(=O)C2)o1 (configuration not stated)	0.6%	-2.9%	/	9.1%	/	/
Cc1cccc(N2CCN(C(=O)CCc3c(C)nc4ncnn4c3C)CC2)c1C	1.7%	-1.6%	-1.7%	16.5%	/	/
CN1CCN(c2ccc(NC(=S)NC(=O)c3cccc4ccccc34)cc2)CC1	-1.2%	-1.8%	2.0%	-50.4%	-79.4*	17.3
Cc1ccc(C)c(NC(=O)CCC(=O)NNC(=S)Nc2ccccc2)c1	-1.4%	-7.6%	-5.4%	-28.7%	10.5	2.3
